Experimental data taken from PubChem BioAssay AID2405 (Southern Research Specialized Biocontainment Screening …, 2010).

Assay: RSV cytopathic effect inhibition in HEp-2 – cell-based, probe candidates (AID 2405)
Conditions: HEp-2 cells, hits give high values; at 100 µM unless noted; call rule not given here

Maximum inhibition, inactive:
c1ccc2c(c1)CN1CCCC1=N2 1.32% [at 6.25 µM], COc1ccc(-c2csc(NC(=O)c3ccc(Cl)cc3)n2)cc1 0.97% [at 25 µM], O=C(CSc1nc2cccc(I)c2c(=O)n1-c1ccccc1)Nc1ccc2c(c1)CCC2 5.17%, Oc1ccccc1C(Nc1nccs1)c1ccc2cccnc2c1O (configuration not stated) 4.97% [at 12.5 µM], COc1ccc(NC(=O)CSc2nc3ccccc3c(=O)n2-c2ccc(F)cc2)cc1 18.6%, COc1cccc(C(NC(=O)c2ccccc2)c2ccc3cccnc3c2O)c1 (configuration not stated) 3.45% [at 12.5 µM], CC1CCN(CCCNC(=O)c2cc3c(s2)-c2ccccc2OC3)CC1 3.42% [at 50 µM], O=C(Nc1nc(-c2ccc(Cl)cc2)cs1)c1ccccc1F 3.06% [at 12.5 µM], OC1c2cc(Br)ccc2N=C2CCCCN21 (configuration not stated) 6.83%, OC1c2c(F)cccc2N=C2CCCCN21 (configuration not stated) 1.55% [at 12.5 µM], COc1cccc(-n2c(SCC(=O)Nc3ccc4c(c3)CCC4)nc3ccccc3c2=O)c1 8.16%, OC1c2cc(I)ccc2N=C2CCCN21 (configuration not stated) 0.75% [at 50 µM], O=[N+]([O-])c1ccc2c(c1)C(O)N1CCCC1=N2 (configuration not stated) 2.6% [at 12.5 µM], O=C(CSc1nc2ccccc2c(=O)n1-c1ccccc1F)Nc1ccc2c(c1)CCC2 7.99% [at 12.5 µM], O=C(Nc1nc(-c2ccc(Cl)cc2)cs1)c1ccc(Cl)cc1 2.44%, COc1ccc(-c2csc(N(CCCN(C)C)C(=O)c3ccccc3C)n2)cc1 0.96% [at 0.2 µM], CCCN(C(=O)c1ccccc1Cl)c1nc(-c2ccc(OC)cc2)cs1 14.1% [at 50 µM], COc1ccc(Cn2nc(C)cc2OC(=O)c2ccccc2)cc1 0.91% [at 25 µM], COc1ccc(-c2csc(NC(=O)c3cccc(Cl)c3)n2)cc1 1.49% [at 25 µM], O=c1c2c(F)cccc2nc2n1CCC2 2.17% [at 0.39 µM], O=C(CSc1nc2ccccc2c(=O)n1-c1ccc(F)cc1F)Nc1ccc(N2CCOCC2)cc1 1.49%, OC1c2cc(Br)ccc2N=C2CCCN21 (configuration not stated) 13.5%, O=C(CSc1nc2ccc(F)cc2c(=O)n1-c1ccccc1)Nc1ccc2c(c1)CCC2 14.7%, O=c1c2cccc(Cl)c2nc2n1CCC2 1.74% [at 50 µM], O=C(CSc1nc2ccccc2c(=O)n1-c1ccc(Cl)cc1)Nc1ccc2c(c1)CCC2 11.5% [at 25 µM], COc1ccc(-c2csc(N(CCCBr)C(=O)c3ccccc3Cl)n2)cc1 3.83% [at 50 µM], CCN(CC)CCCNC(=S)N1CCN(c2nc(-c3ccc(F)cc3)cs2)CC1 0.61% [at 0.2 µM]
